59 compounds from PubChem BioAssay AID540308 (The Scripps Research Institute Molecular Screening Center, 2011) can be followed below.

In all, about 360,000 compounds went through this assay and about 3,500 (0.97%) were called active. The sample as a whole holds a higher share of actives than the screen did. Unmarked numbers belong to inactive results.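 Rule for the calls: active = activation above a per-plate cutoff, the mean activation of sample wells on that plate plus 3 SD (cut at about 8% in these data); inactive = the rest.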

Melanocortin receptor 4 (Homo sapiens), sequence (P32245 whole entry, looked up): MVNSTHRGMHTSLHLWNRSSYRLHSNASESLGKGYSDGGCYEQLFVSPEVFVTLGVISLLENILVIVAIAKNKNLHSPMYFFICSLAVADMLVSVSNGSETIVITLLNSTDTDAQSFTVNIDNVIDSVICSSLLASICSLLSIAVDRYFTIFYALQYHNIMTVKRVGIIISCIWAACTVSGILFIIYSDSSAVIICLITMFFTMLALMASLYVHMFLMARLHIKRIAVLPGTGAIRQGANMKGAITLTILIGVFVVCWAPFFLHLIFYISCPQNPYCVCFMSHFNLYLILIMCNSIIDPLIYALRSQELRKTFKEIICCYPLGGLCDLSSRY

This assay addresses Melanocortin receptor 4 (Homo sapiens) (UniProt P32245). Put plainly: MC4R agonists recruiting beta-arrestin, primary screen, cell-based, luminescence, agonist arm of biased-ligand search (AID 540308). Particulars: U2OS MC4R beta-arrestin complementation, at 8.9 µM, stronger effect = higher value, percent of melanotan II response, DMSO zero.
Turning to `CCN(CC)S(=O)(=O)c1ccc(C)c(NC(=O)COc2ccc(Br)cc2Cl)c1`, the activation was 13.4% (active).

Take `O=C(NNc1cc(Cl)ccc1Cl)c1cccnc1Cl`: the activation is -2.02%.

As to `CCCc1c(C)nc2c(Br)cccc2c1Cl`, the activation is 0.46%.

With `CCc1nc2c(OCc3ccc(C(=O)OC)cc3)cccn2c1N(C)C(=O)C(C)C`, the activation was 1.62%.

For `CCOC(=O)c1cc(=O)c2ccc(OCc3ccccc3)cc2o1`, the activation was -0.49%.

Consider `CCc1nc2c(OCCC3CCCCC3)cccn2c1N(C)C(=O)c1ccco1`, for which the activation was 1.25%.

Consider `COc1ccc(S(=O)(=O)NNC(=O)Nc2ccc(C)cc2)c(OC)c1`, for which the activation is 0.62%.

In the case of `N/C(=N\OC(=O)N1c2ccccc2Sc2ccccc21)c1ccc(Br)cc1`, the activation was 8.26% (active).

As to `COc1ccc(-n2nnc3c(=O)n(CC(=O)OCc4ccccc4)cnc32)cc1`, the activation is 1.74%.

As for `O=C(NCCCN1CCCCC1)c1ccc2c(c1)NC(=O)C(N1CCOCC1)S2` (centres undefined), the activation is -0.87%.

For the compound `CSc1ncccc1C(=O)Nc1nc2ccc(F)cc2s1`, the activation is -1.02%.

With `COCCCNC(=O)c1ccc(-c2c(C)noc2C)c2ccoc12`, the activation is -0.44%.

For the compound `COc1cc(NC(=O)c2cccs2)ccc1NC(=O)c1ccccc1Cl`, the activation is 0.56%.

With `CCN(CC)C(=O)Oc1ccc(Br)cc1C(=O)Nc1ccc(F)c(Cl)c1`, the activation was 11.6% (active).

In the case of `CSc1ccc(S(=O)(=O)NCc2ccc(Cl)cc2)cc1`, the activation was 10.2% (active).

As for `Oc1cccc2cc(-c3ccncc3)cnc12`, the activation was -1.87%.

`CC(=O)Nc1ccc(CNc2nc(NCCN(C)C)nc3cc(-c4ccccc4)sc23)cc1`: the activation was 0.89%.

Take `NS(=O)(=O)c1ccc(NC(=S)Nc2ccc(Br)c(Cl)c2)cc1`: the activation was -1.38%.

Turning to `C[C@H]([C@@H](O)[C@@H](O)[C@@H](C)C(C)(C)C)[C@H]1CC[C@H]2C3CC[C@H]4C[C@H](OS(=O)(=O)O)[C@@H](OS(=O)(=O)O)C[C@]4(C)[C@H]3CC[C@]12C` (some centres undefined), the activation is 0.15%.

`O=C(NCc1cccnc1)c1cc(C2CCCN(C(=O)CCCc3ccccc3)C2)on1` (centres undefined): the activation was 0.26%.

As to `COc1ccc(CC(=O)Nc2cc(S(=O)(=O)N3CCCCC3)ccc2N2CCN(C)CC2)cc1`, the activation is -2.51%.

As to `COc1ccc(CC(N)c2csc(NC(=O)NC(c3ccccc3)c3ccccc3)n2)cc1` (centres undefined), the activation was 13.1% (active).

As for `COc1ccc(C(=O)n2nc(-c3ccc(C)cc3)nc2N)cc1OC`, the activation was 15.4% (active).

For the compound `CCc1nc2c(OCCOc3ccc(F)cc3)cccn2c1N(C)C(=O)c1ccccc1F`, the activation is 0.11%.

As for `CC(=O)Nc1cc(-c2cccc(CO)c2)cn2c(-c3cccc(C(F)(F)F)c3)cnc12`, the activation is 4.6%.

As for `O=C(NCc1cccnc1)c1cccnc1Sc1ccc(Cl)cc1`, the activation is 1.65%.

Consider `COc1ccc(-c2coc3c(C(=O)NC(C)C)cccc23)c(C)c1`, for which the activation was 0.44%.

For `O=C(O)COc1ccc(/C=N/O)cc1Br`, the activation was -1.99%.

Regarding `CCCCNc1nc2c(c(=O)n(C)c(=O)n2C)n1Cc1cccc(OC)c1`, the activation is -2.77%.

In the case of `O=C(NC(c1ccc(-c2ccccc2)cc1)c1cnccn1)C1CCN(CCOc2ccc(Cl)cc2Cl)CC1` (centres undefined), the activation is 18% (active).

For `CCOC(=O)N/N=C/c1cn(Cc2ccccc2Cl)c2ccccc12`, the activation is -2.13%.

Take `CC(C)Oc1ccc(CN2CCC2(C)C(=O)NCc2ccc(C(F)(F)F)cc2)cc1` (centres undefined): the activation was 0.02%.

In the case of `CCCNC(=O)C1(C)CCN1C(=O)C1(c2ccccc2)CC1` (centres undefined), the activation was 1.14%.

Turning to `O=C(CC(=O)N/N=C\c1cccc(Cl)c1Cl)NCc1ccccc1`, the activation was -2.24%.

Take `COc1cc(/C=C(\C#N)C(=O)Nc2ccc3ccccc3c2)c([N+](=O)[O-])cc1OC`: the activation was 20.1% (active).

Consider `CN(CC(=O)Nc1ccc(Cl)cc1)C(=O)c1ccc(COc2ccccc2)cc1`, for which the activation was 23.3% (active).

In the case of `CC(=O)Nc1ccc(NC(=S)NC(=O)c2ccc([N+](=O)[O-])c(C)c2)cc1`, the activation was 0.22%.

On to `CC1(C(=O)NS(=O)(=O)c2ccccc2Cl)CCN1C(=O)c1cccc(F)c1` (centres undefined), for which the activation is -0.15%.

For the compound `C=CCn1c(SCC(=O)c2ccc(Br)cc2)nnc1C(C)NC(=O)Cc1ccc(OC)cc1` (centres undefined), the activation was 9.94% (active).

As for `COc1cc(OC)c(C(=O)OCC(=O)N2CC(=O)Nc3ccccc32)cc1OC`, the activation is -2.02%.

With `Cc1ccc(C(=O)Nc2sc(Cc3ccc4c(c3)OCO4)c(C)c2C(N)=O)cc1`, the activation was 0.85%.

With `CCc1nc2ccc(C(=O)NC3CCN(Cc4ccccc4)CC3)cn2c1N(CC)CCOC`, the activation is 4.51%.

With `CC1(C(=O)NCc2ccco2)Cc2c(-c3ccc4c(c3)OCO4)ccnc2O1` (centres undefined), the activation was 0.01%.

`CC1(C(=O)NS(=O)(=O)c2ccccc2)CCN1C(=O)C1CCCCC1` (centres undefined): the activation was -1.69%.

For `COc1cccc(-c2cc3nc(NCCOc4ccccc4Cl)n(C)c(=O)c3s2)c1`, the activation is 2.56%.

Consider `O=C(CN1CCCC1)Nc1sc2c(c1C(=O)Nc1ccccc1)CCCC2`, for which the activation is -3.19%.

Take `OC[C@@H]1CN(Cc2ccc(F)cc2)C[C@H](n2cnc3c(NC4CCCC4)ncnc32)O1`: the activation is -2.29%.

`COc1ccc(Nc2nc(NCc3ccco3)nc(N/N=C/c3ccccc3Cl)n2)cc1`: the activation is -2%.

Take `CC(C)Oc1c(Br)cc(Br)cc1/C=N/NC(N)=S`: the activation is 22.7% (active).

For `CCc1nc2ccc(C(=O)NC3CCN(Cc4ccccc4)CC3)cn2c1N(C)CCN1CCOCC1`, the activation is -0.77%.

For the compound `COc1ccc(CCCNC(=O)C2Cc3c(-c4cccc(C(N)=O)c4)ccnc3O2)cc1` (centres undefined), the activation was -1.12%.

`CC(=O)Nc1cc(-c2ccccc2N(C)C)cn2c(-c3ccc(F)c(Cl)c3)cnc12`: the activation is 25.4% (active).

For `COc1cc(C(O)c2nc(-c3cccc(C(=O)O)c3)cs2)ccc1F` (centres undefined), the activation is -1.9%.

Consider `Cc1cccc(-c2cnc(C(O)c3ccc4ccccc4c3)[nH]2)c1` (centres undefined), for which the activation is 3.46%.

Take `O=C(CCCOc1ccccc1)NCc1ccco1`: the activation is -0.5%.

`CCCCN1CC(C)(C)[C@H](CC(=O)Nc2ccc(Br)cc2)C1=O`: the activation was 14.2% (active).

Take `COc1ccccc1N1CCN(c2ncnc3sc(C)c(-c4ccccc4)c23)CC1`: the activation was 2.5%.

`COC(=O)c1cc(OCC(=O)NC2CCCc3ccccc32)cc(C(=O)OC)c1` (centres undefined): the activation is -1.2%.

As for `CCc1nc2c(OCc3ccccc3)cccn2c1N(C)C(=O)c1ccco1`, the activation was -0.58%.
